Molecules are shown by their SMILES. In all, about 59,000 compounds went through this assay and about 6,500 (11%) were called active. About 15% were inconclusive and are not listed. Cut-off read from the data, not from the text of the source: active = max dye-equivalent concentration above about 10 nM; inconclusive = mostly about 1.1 nM to 9.6 nM; inactive = weaker than that. What follows is part of a selection rich in actives, with near analogues and random picks from the rest. Where a structure was tested more than once in an assay, its records may differ in their call.

The test can be described thus: qHTS Assay for Spectroscopic Profiling in A350 Spectral Region. Particulars: Compound autofluorescence, 340/450 nm, Alexa 350 dye-equivalents; stronger effect = higher value. The text has this:
NIH Molecular Libraries Screening Centers Network [MLSCN]
NIH Chemical Genomics Center [NCGC]
Occasionally, the artifactual effect may originate from the compounds own spectral or other biophysical properties which generally tend to track its assay concentration. Pre-screening/profiling the library with respect to the compounds spectral properties should help one exclude false positives early on. While the most informative fluorescent profiling data set is obtained by performing a full excitation and emission scan of each well by using a monochromator-based plate reader, such an approach is practical only on a very limited scale as scanning each well requires long time. An alternative approach, applied here, is to perform plate reader scans using selected excitation and emission wavelength pairs to generate a multidimensional relational database that correlates compound concentration and the respective relative fluorescence intensity at a given wavelength set. A standard curve of Alexa 350 (A 350) present on each plate as six-point concentration series, was used to compute a normalized fluorescence response, termed dye-equivalent concentration, for each compound at each concentration.
NCGC Assay Protocol Summary:
100 mM Tris buffer, pH 8.0
The wells in columns 1 through 4 of a Kalypsys polypropylene 1536-well compound plate were filled with standard solutions of fluorophore corresponding to the spectral region of interest. Solutions of A 350 were placed in the following wells: I1, J1: 3 mM, I2, J2: 300 uM, I3, J3: 30 uM, I4, J4: zero (DMSO), K1, L1: 3 uM, K2, L2: […], K3, L3: 300 nM, K4, L4: zero (DMSO).
Six uL of buffer were dispensed to 1536-well Greiner black plates. Compounds and dye standards (23 nL) were transferred via Kalypsys PinTool. The plates were incubated for 15 min at room temperature, and then read on ViewLux (Perkin-Elmer) High-throughput CCD imager using 340 nm and 450 nm excitation and emission filter set.
Keywords: NIH Roadmap, MLSCN, MLI, MLSMR, qHTS, NCGC, A350, A-350, Fluorescent Profiling.
(Quantitative high-throughput screening tests each substance at several concentrations.)
For the compound `CC[C@]1(O)C(=O)OCc2c1cc1n(c2=O)Cc2cc3ccccc3nc2-1`, the max dye-equivalent concentration is 2600 nM (active). Take `CN1CCN(C(=O)O[C@@H]2c3nccnc3C(=O)N2c2ccc(Cl)cn2)CC1`: the max dye-equivalent concentration result was “inactive”. The same measure, in the same setting: the entry for `NCC[Se][Se]CCN` is “inactive”.

For `CCCCCCN=C(CC)c1c(O)n(CCCC)c(=O)[nH]c1=O`, the max dye-equivalent concentration entry is “inactive”. Same read-out and setting: next, `c1csc(CN2CC3(CCNCC3)C2)n1`: “inactive”. Regarding `CC(C)(O)/C=C\C(=O)[C@](C)(O)[C@H]1[C@H](O)C[C@]2(C)[C@@H]3CC=C4[C@@H](C=C(O)C(=O)C4(C)C)[C@]3(C)C(=O)C[C@@]12C`, the max dye-equivalent concentration result is “inactive”. `c1csc(CN2CCCC3(CCNCC3)C2)n1`: the max dye-equivalent concentration entry is “inactive”. Take `CCOC(=O)c1c(N)n(Cc2ccccc2)c2nc3ccccc3nc12`: the max dye-equivalent concentration is 1500 nM (active).

As to `NC(=O)c1ccc(OC[C@H](O)CN2CC=C(c3ccc(F)cc3)CC2)cc1`, the max dye-equivalent concentration result is “inactive”. Regarding `C[C@@]12CC[C@H]3[C@@H](CC[C@]4(O)C[C@H](O)CC[C@@]34C=O)[C@]1(O)CC[C@@H]2C1=CC(=O)OC1`, the max dye-equivalent concentration entry was “inactive”. For `C[N+]1(C)C2CC(OC(=O)C(CO)c3ccccc3)CC1[C@@H]1O[C@H]21` (stereo partly specified), the max dye-equivalent concentration entry is “inactive”. As to `CCOC(=O)c1c(-c2ccccc2)oc2ccc(OC(=O)N(C)C)cc12`, the max dye-equivalent concentration was 53 nM (active). On to `COc1cc(C[C@H](C)N)c(OC)cc1I`, for which the max dye-equivalent concentration result was “inactive”.

With `CC(=O)O[C@H]1CC[C@@]2(C)[C@@H](CC[C@H]3[C@H]2CC(=O)[C@]2(C)[C@@H]3C[C@@H](N3CC3)[C@H]2C(C)=O)C1`, the max dye-equivalent concentration result is “inactive”. Take `C[C@H](Br)C(=O)N[C@H](CO)C(=O)O`: the max dye-equivalent concentration result was “inactive”. On the same count and under the same terms, next, `c1ccc(CN2CC[C@@]3(CCCNC3)C2)cc1`: 13 nM (active). On the same count and under the same terms, next, `CC(C)CCC1(CCN)C(=O)NC(=O)NC1=O`: “inactive”; `NCCc1ccc(S(=O)(=O)F)cc1`: “inactive”.

As for `c1ccc2c(c1)[I+]c1ccccc1-2`, the max dye-equivalent concentration result is “inactive”.

As for `COC(=O)COc1cc(C)cc2oc(=O)c3c(c12)CCCC3`, the max dye-equivalent concentration entry was “inactive”. The same measure, in the same setting: next, `C[C@@]12CC[C@H](O)C[C@@H]1CC[C@@H]1[C@@H]2CC[C@@]2(C)[C@@H](C3=CC(=O)OC3)[C@H](O)C[C@]12O`: “inactive”. Same read-out and setting: next, `CC1=CC(=O)C2=C(C)C[C@H](O)[C@@H]3[C@@H](OC(=O)[C@H]3C)[C@H]12`: “inactive”. As to `C[C@]12CC[C@H](O)C[C@@H]1CC[C@H]1[C@H]2CC[C@]2(C)C(=O)CC[C@@H]12`, the max dye-equivalent concentration was 64 nM (active) and the result was inactive. As to `Cc1ccc(Cn2nnnc2CN2CCC(n3nnc4ccccc43)CC2)cc1`, the max dye-equivalent concentration result is “inactive”.

Regarding `CCN1C[C@]2(C)CC[C@H](O)[C@@]34[C@@H]5CC6[C@@H](OC)C[C@@](O)([C@@H]5[C@@H]6O)[C@H](C[C@@H]23)[C@H]14`, the max dye-equivalent concentration result was “inactive”. The same measure, in the same setting: next, `CC(C)(O)[C@H]1[C@H]2OC(=O)[C@@H]1[C@]1(O)C[C@H]3O[C@]34C(=O)O[C@H]2[C@]14C`: “inactive”; `C=CCN1C(=O)C2(C(C(=O)OCC)=C(N)Oc3c2c(=O)oc2ccccc32)c2ccccc21` (stereo unspecified): “inactive”.

With `CSC1=NP(=S)(SC)N(C)c2nc3n(c21)CCC3` (stereo unspecified), the max dye-equivalent concentration was 26 nM (active). For the compound `NCCc1c[nH]c2ccc(O)cc12`, the max dye-equivalent concentration entry is “inactive”. The same measure, in the same setting: next, `O=C(Nc1cccc(F)c1)N1CC[C@@]2(CCCN(C(=O)Oc3ccccc3)C2)C1`: “inactive”; `O=C(O)C(=O)Cc1ccc2c(c1)OCO2`: “inactive”. Still for that read-out and setting: the entry for `NC[C@H](O)c1ccc(O)cc1` is “inactive”; for `CN1[C@@H]2CC[C@H]1CC(OC(=O)c1cc(Cl)cc(Cl)c1)C2` (stereo partly specified) it is “inactive”; for `CCN1c2nc3c(C)cccn3c(=O)c2CC2(C(=O)N(C)C(=O)N(C)C2=O)C1C` (stereo unspecified) it is 38 nM (active). Turning to `CC[C@@](O)(C(=O)O)c1cc2n(c(=O)c1CO)Cc1cc3ccccc3nc1-2`, the max dye-equivalent concentration is 920 nM (active).

Consider `c1ccc(N2CC[C@@]3(CCCNC3)C2)nc1`, for which the max dye-equivalent concentration entry was “inactive”. Same read-out and setting: the entry for `C[C@]12CC[C@H](O)CC1=CC[C@@H]1[C@H]2CC[C@]2(C)C(=O)CC[C@H]12` is “inactive”; for `N[C@@H](Cc1c[nH]c2ccccc12)c1nnc(SCc2c(F)cccc2Cl)o1` it is “inactive”. Still for that read-out and setting: next, `CC[N+]1(C)CCCC(OC(=O)C(O)(c2ccccc2)c2ccccc2)C1` (stereo unspecified): “inactive”; `CC(=O)c1c(O)c(C)c(O)c(Cc2c(O)c3c(c(C(=O)/C=C\c4ccccc4)c2O)OC(C)(C)C=C3)c1O`: “inactive”; `O=C(c1cc2nc(-c3ccccc3)cc(-c3ccccc3)n2n1)N1CCC2(CC1)OCCO2`: 48 nM (active).

Turning to `CS(=N)(=O)CC[C@H](N)P(=O)(O)O` (stereo partly specified), the max dye-equivalent concentration result was “inactive”. The same measure, in the same setting: the figure for `C/C(CCc1c[nH]c2ccccc12)=N\O` is 16 nM (active). With `CCN(CC)CCn1ncc2c(N)ncnc21`, the max dye-equivalent concentration entry is “inactive”.

As to `O=C1C2CCN(CC2)C1(CO)CO`, the max dye-equivalent concentration entry was “inactive”. The same measure, in the same setting: the entry for `Cc1ccc(S(=O)(=O)O[C@H]2CN3CCC2CC3)cc1` is “inactive”; for `O=C(c1cc(-c2ccncc2)nc2ccccc12)N1CCC2(CC1)OCCO2` it is “inactive”. On the same count and under the same terms, next, `Cc1cccc(-n2c(C)nc3cc(C(=O)N4CCC5(CC4)OCCO5)ccc32)c1`: “inactive”; `C[C@H]1CC[C@@]2(NC1)O[C@@H]1C[C@H]3[C@@H]4CC=C5C[C@@H](O)CC[C@]5(C)[C@@H]4CC[C@]3(C)[C@@H]1[C@@H]2C`: “inactive”. Take `N[C@H](C(=O)O)c1cc(=O)[nH]o1`: the max dye-equivalent concentration result is “inactive”.

The record behind these values is PubChem BioAssay AID590 (National Center for Advancing Translational Sciences (NCATS), 2007).
